Laboratory results: PubChem BioAssay (Tox21)
Values without a mark were called inactive. Records with an inconclusive call do not appear. Activity calls are given as the source filed them. Unless noted, the call rests on the fitted dose curve.

Test system: not listed separately
Test: qHTS assay to identify small molecule agonists of the estrogen receptor beta (ER-beta) signaling pathway - cell viability counter screen (AID 1259380; active means well fitted curve in the direction sought with a large enough effect in the repeat runs; an effect the other way counts as inactive or inconclusive; further: nearly all actives have a fitted effect of over 30% in size)
Details: ER-beta-bla HEK293T viability, CellTiter-Glo luminescence, 16 h; series mostly up to 92.4 µM; activity change, negative = cytotoxicity: at the top concentration
Procedure, shortened: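 Cytotoxicity is measured in parallel with the reporter screen: after 16 hr compound exposure at 37C and a 2 hr LiveBLAzer step, CellTiter-Glo is added to the same ER-beta-UAS-bla HEK293T wells and luminescence read after 30 min.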
On the % scale 0 is the no-effect control and ±100 the full control effect; potency means the concentration at half of the fitted maximal effect.

Going from `Nc1c(Br)cc([N+](=O)[O-])cc1Br` to `COc1cc([C@@H]2c3cc4c(cc3[C@@H](O[C@@H]3O[C@@H]5CO[C@@H](C)O[C@H]5[C@H](O)[C@H]3O)[C@H]3COC(=O)[C@H]23)OCO4)cc(OC)c1O`, the “activity change, negative = cytotoxicity” value rises from -10.8% to 5.37%.

For `CC(C)=CCC[C@H](C)CC=O`, the “activity change, negative = cytotoxicity” value was -0.446%.

In the case of `c1ccc(-c2ccccc2-c2ccccc2)cc1`, the Potency was 68.6 µM (active).
In the case of `S=C1NC=NC2N=CNC12` (stereo not given), the Potency was 3.44 µM (active).

Biological target: Androgen receptor (Homo sapiens) (UniProt P10275)
Sequence (P10275 whole entry, looked up): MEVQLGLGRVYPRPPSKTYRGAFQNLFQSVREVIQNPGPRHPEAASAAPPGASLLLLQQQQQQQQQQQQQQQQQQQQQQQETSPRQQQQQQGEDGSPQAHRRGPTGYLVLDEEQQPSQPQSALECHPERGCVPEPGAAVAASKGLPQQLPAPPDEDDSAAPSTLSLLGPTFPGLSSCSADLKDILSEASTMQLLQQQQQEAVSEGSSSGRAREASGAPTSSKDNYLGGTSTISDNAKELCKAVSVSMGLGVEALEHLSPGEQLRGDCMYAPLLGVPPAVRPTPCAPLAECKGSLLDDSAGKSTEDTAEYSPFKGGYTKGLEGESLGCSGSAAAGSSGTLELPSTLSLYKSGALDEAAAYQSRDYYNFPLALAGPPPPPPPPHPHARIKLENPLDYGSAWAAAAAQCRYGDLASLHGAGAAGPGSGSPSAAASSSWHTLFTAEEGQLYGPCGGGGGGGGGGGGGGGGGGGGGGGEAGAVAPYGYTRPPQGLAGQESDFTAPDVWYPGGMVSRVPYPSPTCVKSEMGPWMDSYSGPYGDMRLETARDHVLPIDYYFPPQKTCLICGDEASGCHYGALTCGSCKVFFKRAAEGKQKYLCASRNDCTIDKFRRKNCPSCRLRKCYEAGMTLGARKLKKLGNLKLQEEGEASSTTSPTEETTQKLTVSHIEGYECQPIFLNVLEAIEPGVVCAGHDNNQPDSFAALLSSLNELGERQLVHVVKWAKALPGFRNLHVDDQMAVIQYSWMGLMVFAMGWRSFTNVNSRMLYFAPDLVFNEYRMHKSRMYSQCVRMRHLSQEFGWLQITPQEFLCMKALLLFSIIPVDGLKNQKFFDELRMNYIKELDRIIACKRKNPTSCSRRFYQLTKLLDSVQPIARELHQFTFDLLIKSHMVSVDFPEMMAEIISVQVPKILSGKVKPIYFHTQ
Test: qHTS assay to identify small molecule agonists of the androgen receptor (AR) signaling pathway in the presence of an antagonist (AID 1259381); further: nearly all actives have a fitted effect of over 15% in size
Details: MDA-kb2 MMTV-luciferase, AR agonist + nilutamide, 16 h; series mostly up to 92.4 µM; activation: at the top concentration
Procedure, shortened: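 Agonist-mode confirmation screen: human MDA-kb2 cells stably expressing luciferase under an MMTV promoter bearing AR and GR response elements, co-treated with 3.0uM nilutamide (final). Luminescence measured after 16hr compound incubation.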

First: C=CCc1cc(S(=O)(=O)c2ccc(O)c(CC=C)c2)ccc1O
Second: O=S(=O)(c1ccc(OCc2ccccc2)cc1)c1ccccc1O
The “activation” value of the first is higher: -8.31% for the first, -11.3% for the second.

Compared with `Oc1ccc2c(c1)CCC2`, `CCCCCc1ccc(O)cc1` is higher in “activation” value: -1.31% for the first, 7.44% for the second.

Compared with `Cc1ccc(S(=O)(=O)C(I)I)cc1`, `CCOC(=O)C1=NN(c2ccc(Cl)cc2Cl)C(C)(C(=O)OCC)C1` (stereo not given) is higher in “activation” value: -7.13% for the first, -3.24% for the second.

First: CC(C)(c1ccc(Oc2ccc(N)cc2)cc1)c1ccc(Oc2ccc(N)cc2)cc1
Second: NCc1cccc(C2CCN(C(=O)c3ccc(C#Cc4ccccc4F)o3)CC2)c1
The “activation” value of the first is higher: -0.131% for the first, -1.79% for the second.

Compared with `O=C1C=CC(=O)N1c1cccc(N2C(=O)C=CC2=O)c1`, `C=C1C(CCl)(CCl)C2(Cl)C(Cl)C(Cl)C1(Cl)C2(Cl)Cl` (stereo not given) is lower in “activation” value: -7.6% for the first, -8.39% for the second.

For `CCN(CC)c1ccc(C=O)c(O)c1`, the Potency was 43.3 µM (active).
For `CCN(CC)c1ccc(C=O)cc1`, the Potency was 34.4 µM (active).

Going from `CC(C)(C)c1cc(CCC(=O)OCCSCCOC(=O)CCc2cc(C(C)(C)C)c(O)c(C(C)(C)C)c2)cc(C(C)(C)C)c1O` to `CCCCCCCCCCCCCCCCCCNC(=O)OC1CCN(C(=O)OC[C@H](COC(=O)N(Cc2cccc[n+]2CC)C(=O)c2ccccc2OC)OC)CC1`, the “activation” value falls from -0.373% [at 42.5 µM] to -3.68% [at 42.5 µM].

For `c1ccc2c(c1)-c1ccc3ccc4cccc5cc-2c1c3c45`, the “activation” value was 6.49% [at 42.5 µM].

Test system: not listed separately
Test: qHTS assay to identify small molecule antagonists of the estrogen receptor beta (ER-beta) signaling pathway - cell viability counter screen (AID 1259382; active means well fitted curve in the direction sought with a large enough effect in the repeat runs; an effect the other way counts as inactive or inconclusive; further: nearly all actives have a fitted effect of over 55% in size;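 on activity change, negative = cytotoxicity: HEK293T cells carrying ER-beta-UAS-bla reporter stimulated with estradiol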)
Details: ER-beta-UAS-bla HEK293T viability, CellTiter-Glo luminescence, 16 h; series mostly up to 92.4 µM; activity change, negative = cytotoxicity: at the top concentration
Procedure, shortened: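 Cytotoxicity counter screen multiplexed with the beta-lactamase antagonist assay: GripTite HEK293T ER-beta-bla cells were treated 16 hr with test chemicals in the presence of 1nM 17-beta-estradiol, and viability was measured by CellTiter-Glo.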

Compared with `CCN(CC)c1ccc(C=O)c(O)c1`, `CCN(CC)c1ccc(C=O)cc1` is lower in “activity change, negative = cytotoxicity” value: -14.3% for the first, -19.6% for the second.

Compared with `Oc1ccc2c(c1)CCC2`, `Cc1ccc(Cl)c(N)c1Cl` is lower in “activity change, negative = cytotoxicity” value: 7.88% for the first, 5.4% for the second.

First: O=C1CCC/C=C\CCCCCCCCCC1
Second: COc1cc([C@@H]2c3cc4c(cc3[C@@H](O[C@@H]3O[C@@H]5CO[C@@H](C)O[C@H]5[C@H](O)[C@H]3O)[C@H]3COC(=O)[C@H]23)OCO4)cc(OC)c1O
The “activity change, negative = cytotoxicity” value of the first is lower: -5.2% for the first, 5.58% for the second.

First: CCOC(=O)[C@H](C)O
Second: CCOC(=O)C1=NN(c2ccc(Cl)cc2Cl)C(C)(C(=O)OCC)C1 (stereo not given)
The “activity change, negative = cytotoxicity” value of the first is higher: 6.59% for the first, -10.6% for the second.

Compared with `CCCCCCCC/C=C\CCCCCCCC(=O)N(CCO)CCO`, `CC(C)=CCC[C@H](C)CC=O` is higher in “activity change, negative = cytotoxicity” value: -21.4% for the first, 0.269% for the second.

First: CCOc1ccc([N+](=O)[O-])cc1
Second: O=C(N[C@H](CO)[C@H](O)c1ccc([N+](=O)[O-])cc1)C(Cl)Cl
The “activity change, negative = cytotoxicity” value of the first is lower: -13% for the first, 0.997% for the second.

With `Cc1ccc(S(=O)(=O)C(I)I)cc1` the Potency was 30.6 µM (active).
In the case of `CN1CCN(c2ccccc2/C=C2\SCCN(c3ccc(Cl)c(Cl)c3)C2=O)CC1`, the Potency was 61.1 µM (active).
In the case of `O=C1C=CC(=O)N1c1cccc(N2C(=O)C=CC2=O)c1`, the Potency was 68.6 µM (active).
With `NCc1cccc(C2CCN(C(=O)c3ccc(C#Cc4ccccc4F)o3)CC2)c1` the Potency was 61.1 µM (active).
For `CN1CCN(CCCN2c3ccccc3Sc3ccc(C(F)(F)F)cc32)CC1`, the Potency was 21.1 µM (active).
In the case of `CCN(CC)c1ccc(N=Nc2ccccc2)cc1`, the Potency was 30.6 µM (active).

Going from `CC(C)(C)c1cc(CCC(=O)OCCSCCOC(=O)CCc2cc(C(C)(C)C)c(O)c(C(C)(C)C)c2)cc(C(C)(C)C)c1O` to `Cc1ccc2nc(-c3ccc(N)cc3)sc2c1S(=O)(=O)O`, the “activity change, negative = cytotoxicity” value falls from 3.94% [at 42.5 µM] to -18% [at 42.5 µM].

For `c1ccc2c(c1)-c1ccc3ccc4cccc5cc-2c1c3c45`, the “activity change, negative = cytotoxicity” value was 7.91% [at 42.5 µM].

Biological target: Estrogen receptor (Homo sapiens) (UniProt P03372)
Sequence (P03372 whole entry, looked up): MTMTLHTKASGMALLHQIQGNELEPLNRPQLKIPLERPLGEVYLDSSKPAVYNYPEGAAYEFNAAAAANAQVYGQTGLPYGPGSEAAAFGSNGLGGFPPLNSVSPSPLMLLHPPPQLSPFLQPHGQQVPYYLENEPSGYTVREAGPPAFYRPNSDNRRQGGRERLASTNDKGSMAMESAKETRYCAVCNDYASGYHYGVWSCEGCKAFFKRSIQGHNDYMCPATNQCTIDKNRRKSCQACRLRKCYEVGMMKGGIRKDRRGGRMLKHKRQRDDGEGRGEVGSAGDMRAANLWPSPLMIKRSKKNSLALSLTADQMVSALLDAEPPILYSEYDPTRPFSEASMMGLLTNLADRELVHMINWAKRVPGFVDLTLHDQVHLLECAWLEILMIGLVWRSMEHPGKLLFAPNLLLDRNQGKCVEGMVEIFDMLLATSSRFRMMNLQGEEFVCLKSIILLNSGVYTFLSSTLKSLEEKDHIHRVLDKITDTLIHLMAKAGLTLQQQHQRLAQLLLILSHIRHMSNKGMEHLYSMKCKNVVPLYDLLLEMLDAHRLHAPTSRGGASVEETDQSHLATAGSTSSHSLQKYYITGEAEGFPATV
Test: qHTS assay to identify small molecule agonists of the estrogen receptor alpha (ER-alpha) signaling pathway in the presence of an antagonist (AID 1259383); further: nearly all actives have a fitted effect of over 15% in size; on activation: top concentration of the series differs between compounds
Details: VM7Luc4E2 cells, ERE-luciferase, +ICI-182,780, 22 h; series mostly up to 92.4 µM; activation: at the top concentration
Procedure, shortened: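 Agonist-mode confirmation in the presence of the ER antagonist ICI-182,780 at 10.0nM final. Breast-derived VM7Luc4E2 reporter cells were exposed to compounds for 22hr, and ERE-driven luciferase was quantified by luminescence.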

First: C=CCc1cc(S(=O)(=O)c2ccc(O)c(CC=C)c2)ccc1O
Second: CC(Cc1ccc(O)c(O)c1)C(C)Cc1ccc(O)c(O)c1 (stereo not given)
The “activation” value of the first is lower: -1.37% for the first, 0.367% for the second.

First: CCN(CC)c1ccc(C=O)c(O)c1
Second: CCN(CC)c1ccc(C=O)cc1
The “activation” value of the first is higher: 2.99% for the first, 0.668% for the second.

First: Oc1ccc2c(c1)CCC2
Second: CCCCCc1ccc(O)cc1
The “activation” value of the first is lower: 1.77% for the first, 6.81% for the second.

Going from `Cc1ccc(S(=O)(=O)C(I)I)cc1` to `O=S(=O)(c1ccc(OCc2ccccc2)cc1)c1ccccc1O`, the “activation” value falls from -9.87% to -10.8%.

First: CC(C)(c1ccc(Oc2ccc(N)cc2)cc1)c1ccc(Oc2ccc(N)cc2)cc1
Second: c1ccc(-c2ccccc2-c2ccccc2)cc1
The “activation” value of the first is lower: -12.7% for the first, 3.17% for the second.

Going from `CN1CCN(c2ccccc2/C=C2\SCCN(c3ccc(Cl)c(Cl)c3)C2=O)CC1` to `COc1cccc(-c2ccc(/C=C\CN3CCCCCC3)cc2Cl)c1`, the “activation” value rises from -15% to 0.0409%.

Compared with `O=C1C=CC(=O)N1c1cccc(N2C(=O)C=CC2=O)c1`, `NCc1cccc(C2CCN(C(=O)c3ccc(C#Cc4ccccc4F)o3)CC2)c1` is higher in “activation” value: -6.88% for the first, 7.14% for the second.

Compared with `CCOC(=O)[C@H](C)O`, `CCCCC/C=C\C=C\C(=O)OCC` is lower in “activation” value: -0.0141% for the first, -0.958% for the second.

First: Nc1c(Br)cc([N+](=O)[O-])cc1Br
Second: O=C(N[C@H](CO)[C@H](O)c1ccc([N+](=O)[O-])cc1)C(Cl)Cl
The “activation” value of the first is lower: -1.12% for the first, 1.49% for the second.

Going from `CCOC(=O)C1=NN(c2ccc(Cl)cc2Cl)C(C)(C(=O)OCC)C1` (stereo not given) to `O=c1[nH]cccc1O`, the “activation” value falls from -0.756% to -0.882%.

First: CCCCCCCC/C=C\CCCCCCCC(=O)N(CCO)CCO
Second: CCCCCCCCCC[N+](C)(CCCCCCCCCC)CCC[Si](OC)(OC)OC
The “activation” value of the first is lower: -0.509% for the first, 0.0876% for the second.

Going from `C/C(=C\c1ccc(C(=O)O)cc1)c1ccc2c(c1)C(C)(C)CCC2(C)C` to `Cc1ccc2nc(-c3ccc(N)cc3)sc2c1S(=O)(=O)O`, the “activation” value rises from -5.11% [at 42.5 µM] to 8.64% [at 42.5 µM].

First: CC(C)(C)c1cc(CCC(=O)OCCSCCOC(=O)CCc2cc(C(C)(C)C)c(O)c(C(C)(C)C)c2)cc(C(C)(C)C)c1O
Second: CCCCCCCCCCCCCCCCCCNC(=O)OC1CCN(C(=O)OC[C@H](COC(=O)N(Cc2cccc[n+]2CC)C(=O)c2ccccc2OC)OC)CC1
The “activation” value of the first is higher: -2.14% [at 42.5 µM] for the first, -9.11% [at 42.5 µM] for the second.

With `c1ccc2c(c1)-c1ccc3ccc4cccc5cc-2c1c3c45` the “activation” value was 0.423% [at 42.5 µM].

In the case of `CCN(CC)c1ccc(N=Nc2ccccc2)cc1`, the Potency was 0.193 µM (active).
For `CCOc1ccc([N+](=O)[O-])cc1`, the Potency was 24.7 µM (active).
